A selection: hits, their analogues and other compounds. The true share with any hit is near 5.8%.
PINK1 expr mod = changes PINK1 expression; PINK1 immunofluorescence, high-content cytometry, 24 h; Potency, µM (top dose mostly 76.6 µM), for the others: at the top dose activation (PINK1 increase), usual class: activators; 0.2% of 410,000 active; AID 624263; active means well fitted activation curve with a large enough effect; inconclusive means small, poorly fitted or top-dose-only effect; cell line not stated here; further: % of control where 0% means no effect; nearly all actives have a fitted effect of over 65% in size
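PINK1 protein, normally rapidly degraded, was detected by immunofluorescence after 24 hour compound treatment of a stable cell line. Titration data (5 concentrations) came from laser-scanning cytometry, with CCCP-treated wells as controls.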
KB-3-1 tox = KB-3-1 parental cell cytotoxicity | KB-3-1 viability, CellTiter-Glo ATP luminescence, 72 h | Potency, µM (series often up to 46.1 µM), actives largely listed as cytotoxic | 1.4% of 400,000 active; further: on the % scale 0 is the no-effect control and ±100 the full control effect; nearly all actives have a fitted effect of over 60% in size
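Using CellTiter-Glo luminescence, growth of non-resistant KB-3-1 adenocarcinoma cells is assessed 72 h after pin-tool compound addition at 37 °C. Normalized responses across the concentration series yield fitted curves.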
MCF10A rerep = induces DNA re-replication in MCF 10a normal breast cells; 2.9% of 350,000 active; MCF 10A DNA re-replication, Hoechst nuclear intensity, 48 h; Potency, µM (highest dose often 46.1 µM), inactives show at the top dose activity, positive = re-replication, actives largely listed as activators; AID 624296; further: % of control where 0% means no effect; nearly all actives have a fitted effect of over 50% in size
12-LOX inh = inhibitors of human 12S-lipoxygenase ALOX12; P18054; purified 12hLO, xylenol orange hydroperoxide absorbance; Potency, µM (doses to about 108 µM), for inactives: at the highest dose activity change, negative = inhibition, hits mostly inhibitors; 1.1% of 580,000 active; AID 1671190; further: on the % scale 0 is the no-effect control and ±100 the full control effect
Target sequence (P18054 whole entry, looked up): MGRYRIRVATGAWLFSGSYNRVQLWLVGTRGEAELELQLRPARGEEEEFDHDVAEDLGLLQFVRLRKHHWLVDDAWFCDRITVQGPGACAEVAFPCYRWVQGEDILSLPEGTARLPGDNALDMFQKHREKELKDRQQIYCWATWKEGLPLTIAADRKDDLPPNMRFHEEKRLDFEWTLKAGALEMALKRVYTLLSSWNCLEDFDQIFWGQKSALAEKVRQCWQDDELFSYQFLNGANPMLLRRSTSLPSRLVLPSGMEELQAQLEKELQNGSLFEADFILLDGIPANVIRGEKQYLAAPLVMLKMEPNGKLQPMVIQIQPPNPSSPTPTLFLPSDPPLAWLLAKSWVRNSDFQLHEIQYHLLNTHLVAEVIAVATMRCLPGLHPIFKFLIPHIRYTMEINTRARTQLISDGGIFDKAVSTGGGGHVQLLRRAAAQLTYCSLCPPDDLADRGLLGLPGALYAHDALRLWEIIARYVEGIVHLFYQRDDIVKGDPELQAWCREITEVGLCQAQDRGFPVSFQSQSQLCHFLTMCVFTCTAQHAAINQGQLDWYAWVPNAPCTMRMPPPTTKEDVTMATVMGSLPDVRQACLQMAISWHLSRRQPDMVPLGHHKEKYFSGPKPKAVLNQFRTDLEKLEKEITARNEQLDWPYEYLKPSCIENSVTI
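Purified human 12hLO at 150 nM in 25 mM Hepes, 0.01% Triton X-100, pH 7.0, preincubated 15 min at room temperature with compound. Reaction started with 40 uM arachidonic acid, 30 min at room temperature. Hydroperoxide measured by Fe-xylenol orange, 573/405 nm absorbance ratio.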
KB-V1 MDR tox = KB-V1 MDR subline cytotoxicity. KB-V1 MDR cells viability, CellTiter-Glo, 72 h. Potency, µM (highest dose often 46.1 µM), actives largely listed as cytotoxic. 3.4% of 400,000 active. AID 1347076; further: on the % scale 0 is the no-effect control and ±100 the full control effect; nearly all actives have a fitted effect of over 60% in size
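Drug-selected KB-V1 cells, grown in DMEM lacking phenol red with 10% FBS, receive compound titrations; after three days at 37 degrees C, surviving cell ATP is quantified by CellTiter-Glo luminescence and responses normalized and curve-fitted.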
SW480 rerep = DNA re-replication induction in SW480 cells | SW480 DNA re-replication, Hoechst DNA content imaging, 48 h | Potency, µM (top dose mostly 46.1 µM), without a hit: at the highest dose re-replication activation, most hits filed as activators | 1.8% of 340,000 active; further: % of control where 0% means no effect; nearly all actives have a fitted effect of over 55% in size
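Compounds, transferred as 23 nL by pin tool, were incubated with cells for 48 hr; DNA content per nucleus was then quantified by Hoechst staining and fluorescence plate imaging.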
Numbers without * were called inactive; i = inactive; ? = inconclusive; . = no result given; ! = a repeat was not active; [ ] = remark or other dose. Unless noted, the call rests on the fitted dose curve; in most records, active means well fitted curve in the direction sought with a large enough effect; inconclusive means small, poorly fitted or top-dose-only effect, or another doubt; inactive means no such curve, though single readings can be large; an effect the other way counts as inactive or inconclusive. Potency means the concentration at half of the fitted maximal effect.

SMILES	PINK1 expr mod	KB-3-1 tox	MCF10A rerep	12-LOX inh	KB-V1 MDR tox	SW480 rerep
COc1ccccc1Cc1nc2ccccc2nc1SCC(=O)NCc1ccco1	.	.	.	-46%	.	.
CCc1ccc(-c2cc(C(F)(F)F)n3nc(C(=O)NCc4cnn(C)c4)cc3n2)s1	.	.	.	-1%	.	.
COc1ccc(Cl)cc1NC(=O)Cn1c2c(c(=O)n1-c1ccccc1)Cc1cccc(OC)c1O2	.	.	.	-9%	.	.
COc1cccc(C2C(C(C)=O)=C(O)C(=O)N2CCc2c[nH]c3ccccc23)c1 (stereo unspecified)	0%	i	16%	5µM*	i	-8%
COc1ccc(SC[C@H](C)CN2CC[C@H](C(C)(C)C)CCC2=O)cc1	0%	?	?	?	15µM*!	1%
CC(C)(C)c1cc(/C=C/C(=O)O)cc(C(C)(C)C)c1O	.	.	.	8.9µM*	.	.
CS(=O)(=O)N1N=C(c2ccccc2)CC1c1ccco1 (stereo unspecified)	.	.	.	-22%	.	.
COc1ccc2nc(SCC(=O)NC(C)(C)C)[nH]c2c1	.	i	8.2µM*	-3%	i	?
COc1cccc(CN(C)C(=O)c2[nH]c(C)c(C(C)=O)c2C)c1OC	4%	7.3µM*	7%	-24%	18µM*	-1%
CCCCCCCC(=O)Oc1ccc(C(=O)O)cc1	.	.	.	-3%	.	.
Cc1cccc2[nH]c3c(N4CCC5(CC4)OCCO5)ncnc3c12	6%	i	?	-5%	?	?
CN(C)/C=C/C(=O)c1cccc(Cl)c1	-2%	i	5.8µM*	-9%	i	0%
Nc1ccccc1OCC1CCCO1 (stereo unspecified)	.	.	.	9%	.	.
CCc1c(C(=O)NCCc2cccc(C)c2)[nH]c(C)c1C(C)=O	4%	?	?	?	12µM*	18%
Cc1cc(C(=O)NC2CC(C)(C)Cc3nc(C(C)(C)C)ncc32)n[nH]1 (stereo unspecified)	.	.	.	20%	.	.
CCN1CCN(CCOc2ccc(Cl)cc2)CC1	-2%	i	?	1.4µM*	i	12%
Cc1ccc(OCC(=O)Nc2ccc(O)c(-c3nc4ccccc4o3)c2)cc1	-2%	?	16µM*	0%	?	-6%
CCOc1ccc(Nc2nc(N)nc(CCl)n2)cc1	-3%	13µM*	?	146%	i	?
O=C(CCCCl)Oc1ccc2cc(-c3ccc4ccccc4n3)c(=O)oc2c1	3%	i	6.5µM*	-13%	i	2.1µM*
O=C(CCCc1nc2ccccc2o1)NCc1ccc(Cl)cc1	.	.	.	15%	.	.
Cc1ccc(C(=O)NCCc2c[nH]c3ccccc23)cc1C	.	.	.	9%	.	.
Cn1c(=O)c2cc(S(=O)(=O)NCCC(=O)N3CC=C(c4ccccc4)CC3)ccc2n(C)c1=O	1%[38.3 µM]	i	-12%	2%	23µM*	-1%
COc1ccccc1N1CCN(C(=O)c2oc3ccc(F)cc3c2C)CC1	1%	?	?	-11%	?	?
O=C(CN1CCC(C(=O)c2ccc(F)cc2)CC1)NCc1ccccc1F	4%	?	0%	-7%	9.2µM*	17%
CCN(C(=O)COC(=O)c1cc2ccccc2oc1=O)c1ccccc1	.	.	.	0%	.	.
Cc1ccc2nc(SCC(=O)c3ccccc3)nc(=O)n2c1	3%	i	1%	-31%	i	1.8µM*
O=C(COc1ccccc1)N/N=C/c1ccc([N+](=O)[O-])o1	?	15µM*	9%	?	i	-2%
COc1cc([N+](=O)[O-])cc(/C=N/NC(=O)c2cccnc2)c1O	0%	?	6.5µM*	0%	i	?

Assay outcomes as filed in PubChem BioAssay.
